Results published in PubChem BioAssay (Tox21).
“And” between values parts separate entries of the source, which are not always exact repeats. Identical values can stand only once. Records with an inconclusive call do not appear. Where a call stands in place of a potency, no number is given. More than one record can exist for a structure, and the calls need not agree. The source made the active and inactive calls. The call rests on the fitted dose curve; in most records, active means well fitted activation curve with a large enough effect in the repeat runs; inconclusive means weak or mixed curves; inactive means flat fitted curve, though single readings scatter.

Assay: A CellTox Green Cytotoxicity Assay to monitor cytotoxicity in HepG2 cells - 8 hour (AID 1224890); further: nearly all actives have a fitted effect of over 45% in size
Conditions: CellTox Green fluorescence; series mostly up to 76.8 µM
Text: National Center for Advancing Translational Sciences [NCATS]
NIH Chemical Genomics Center [NCGC]
U.S. Environmental Protection Agency [EPA]
National Institutes of Environmental Health Sciences [NIEHS]
National Toxicology Program [NTP]
Cell-based models are critical for drug discovery. Determining the natural cytotoxic effects resulting from test compounds is an essential research activity. A CellTox Green Cytotoxicity Assay to monitor cytotoxicity in real time of continues cell culture during 40 hours of the compound treatment was used to screen Tox21 10K library compounds in HepG2 cells. CellTox Green Cytotoxicity Assay is a nonlytic, homogeneous, biofluorescent method to measure cytotoxicity in cell culture after experimental manipulation. The assay system uses a proprietary asymmetric cyanine dye that is excluded from viable cells but preferentially stains the dead cell's DNA. […] Viable cells produce no appreciable increases in fluorescence. Therefore, the fluorescence signal produced by the binding interaction with dead cell DNA is proportional to cytotoxicity.
The mixture of HepG2 cell suspension and reagents were dispensed at 600cells/6 ul/well in 1536-well tissue culture treated black solid bottom plates using a Multidrop dispenser. After the assay plates were incubated at a 37 C/5% CO2 incubator for 5 hours, 23 nL of compounds dissolved in DMSO, positive and negative controls was transferred to the assay plate by a pintool work station. The plates were incubated at 37 C for 40 hours. The fluorescence intensity were measured at 0h, 8h, 16h, 24h, 32h and 40h time points using ViewLux plate reader during compound treatment.
Potency means the concentration at half of the fitted maximal effect.

Compound	Potency	cytotoxicity increase
CC/C=C\CC/C=C/CO	inactive	–
O=C(O)Cc1ccc(CCNS(=O)(=O)c2ccc(Cl)cc2)cc1	inactive	–
CN1CCN(c2cc3c(cc2F)c(=O)c(C(=O)O)cn3-c2ccc(F)cc2)CC1	inactive	–
CS(=O)(=O)O	inactive	–
Cc1cccc(C)c1NC(=O)C(C)N (stereo not given)	21.3 µM (active)	–
CCN1CCC[C@H]1CNC(=O)c1c(O)c(Cl)cc(Cl)c1OC	inactive	–
COC(=O)NN	inactive	–
O=C(O)CN(CCOCCOCCN(CC(=O)O)CC(=O)O)CC(=O)O	–	-22.5% [at 0.29 µM] (inactive)
CCOC(=O)Nc1ccc(NCc2ccc(F)cc2)nc1N	inactive	–
CCC(C)C1CCCCC1=O (stereo not given)	inactive	–
N=c1nc(N2CCCCC2)cc(N)n1O	inactive	–
CCCC(=O)O[C@]1(C(=O)CO)CC[C@H]2[C@@H]3CCC4=CC(=O)CC[C@]4(C)[C@H]3[C@@H](O)C[C@@]21C	inactive	–
C=C1CC[C@H]2C[C@@H]1C2(C)C	inactive	–
C=CCCCCCCCCC=O	inactive	–
O=c1cc(-c2ccccc2)oc2ccccc12	inactive	–
CC(C)CNCC(C)C	inactive	–
COC(=O)c1c(Cl)c(Cl)c(C(=O)OC)c(Cl)c1Cl	inactive and 110 nM (active)	–
CCCCCCCCCCCCCCCCC	inactive	–
O=C(O)CCCl	inactive	–
COc1ccccc1OCC(O)CN1CCN(CC(=O)Nc2c(C)cccc2C)CC1 (stereo not given)	inactive	–

Compound	Potency	cytotoxicity increase
COC(C)(C)CCCC(C)CC=O (stereo not given)	inactive	–
CCc1cccc2c(CCO)c[nH]c12	inactive	–
COc1ccc2c(c1)CCCC2=O	inactive	–
O=[N+]([O-])c1ccc(F)cc1F	inactive	–
NC(=O)c1cn(Cc2c(F)cccc2F)nn1	inactive	–
CC1(C)CO[C@@H](CC(=O)O)CN1	inactive	–
O=C1OC(=O)C2CCCCC12 (stereo not given)	inactive	–
CN(C)CCCNCCCN(C)C	inactive	–
NCCc1cnc[nH]1	inactive	–
CC(C)(C)c1nnc(NS(=O)(=O)c2ccccc2)s1	inactive	–
CCO/C([O-])=N/c1c[n+](N2CCOCC2)no1	inactive	–
CCCCC/C=C\CCC=O	inactive	–
CCCCCCCCCCCC	inactive	–
COCCc1ccc(OCC(O)CNC(C)C)cc1 (stereo not given)	inactive	–
FC1(F)C(F)(F)C(F)(F)C2(F)C(F)(F)C(F)(F)C(F)(F)C(F)(F)C2(F)C1(F)F (stereo not given)	inactive	–
CCCCCOC(=O)CCCCC	inactive	–
CCCCCCCCCCCCN(CCCCCCCCCCCC)CCCCCCCCCCCC	inactive	–
C/C=C(\C)C#N	inactive	–
C[N+](C)(C)CCCCCC[N+](C)(C)C	inactive	–
C[N+](C)(C)CC(O)CC(=O)[O-] (stereo not given)	inactive	–
